Experiment [1] can be described thus: qHTS assay to identify small molecule antagonists of the estrogen receptor alpha (ER-alpha) signaling pathway using the BG1 cell line in the presence of 0.1 nM 17-beta-estradiol - cell viability counter screen (AID 1259241). Further: nearly all actives have a fitted effect of over 40% in size. In outline: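 Measures cytotoxicity alongside the ER-alpha antagonist readout: VM7Luc4E2 cells, charcoal-stripped serum, 0.1 nM 17beta-estradiol final, 22 hr compound incubation at 37C, CellTiter-Fluor fluorescence.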

Experiment [2] in a line: qHTS assay to identify small molecule antagonists of the androgen receptor (AR) signaling pathway using the MDA cell line in the presence of 0.5 nM R1881 - cell viability counter screen (AID 1259242). Further: nearly all actives have a fitted effect of over 45% in size. Summed up:
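Steps: plate MDA-kb2 cells, rest 5 hr at 37C without CO2; pin in compounds in DMSO; add R1881 to 0.5 nM final; incubate 16 hr; add CellTiter-Fluor, 30 min; read fluorescence.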

Experiment [3] deals with Androgen receptor (Homo sapiens) (UniProt P10275). Kind of experiment: qHTS assay to identify small molecule antagonists of the androgen receptor (AR) signaling pathway using the MDA cell line in the presence of 0.5 nM R1881 (AID 1259243). Further: nearly all actives have a fitted effect of over 50% in size. Further: potency means the concentration at half of the fitted maximal effect. In outline:
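Stably transfected MDA-kb2 cells express luciferase from an MMTV promoter bearing both AR and GR response elements. Compounds plus 0.5 nM R1881 (final) were incubated 16 hr at 37C without CO2, then luminescence measured.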

The target in experiment [4] is Estrogen receptor (Homo sapiens) (UniProt P03372). The experiment in a line: qHTS assay to identify small molecule antagonists of the estrogen receptor alpha (ER-alpha) signaling pathway using the BG1 cell line in the presence of 0.1 nM 17-beta-estradiol (AID 1259244). Further: nearly all actives have a fitted effect of over 50% in size. Summed up: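 Antagonist mode: compounds in DMSO are pinned onto VM7Luc4E2 reporter cells, 0.1 nM final 17beta-estradiol is added, and after 22 h at 37C luciferase luminescence is measured with ONE-Glo.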
Chain of Estrogen receptor (Homo sapiens) (P03372 whole entry, looked up): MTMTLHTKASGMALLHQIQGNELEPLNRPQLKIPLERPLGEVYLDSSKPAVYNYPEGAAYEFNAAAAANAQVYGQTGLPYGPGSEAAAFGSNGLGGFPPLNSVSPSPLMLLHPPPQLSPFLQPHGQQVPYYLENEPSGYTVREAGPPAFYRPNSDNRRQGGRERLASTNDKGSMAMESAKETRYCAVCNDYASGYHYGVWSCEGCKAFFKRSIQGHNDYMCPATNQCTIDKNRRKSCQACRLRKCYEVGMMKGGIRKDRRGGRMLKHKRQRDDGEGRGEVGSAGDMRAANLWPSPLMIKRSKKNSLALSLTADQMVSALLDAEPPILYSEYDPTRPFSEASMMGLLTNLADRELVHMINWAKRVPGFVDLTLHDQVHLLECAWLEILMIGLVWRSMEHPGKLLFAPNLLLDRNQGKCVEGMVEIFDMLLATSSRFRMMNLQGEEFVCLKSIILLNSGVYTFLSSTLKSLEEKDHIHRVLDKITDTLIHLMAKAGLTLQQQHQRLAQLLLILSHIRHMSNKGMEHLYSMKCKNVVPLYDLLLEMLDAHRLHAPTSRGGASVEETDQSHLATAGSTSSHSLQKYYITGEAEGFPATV

Experiment [5] in a line: qHTS assay to identify small molecule HDAC inhibitors - cell viability counter screen (AID 1259365). Further: series mostly up to about 92 µM; nearly all actives have a fitted effect of over 50% in size. Summed up:
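Following a 2hr exposure of overnight-plated wild-type HCT-116 cells to DMSO-delivered compounds, CellTiter-Glo was added and luminescence recorded after 30min at room temperature.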

Experiment [6] is described as follows: qHTS assay to identify small molecule agonists of the sonic hedgehog signaling (Shh) pathway - cell viability counter screen (AID 1259366). Further: nearly all actives have a fitted effect of over 50% in size. In outline:
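After a 4hr attachment at 37C, NIH/3T3 cells bearing an integrated Gli1-driven luciferase reporter were dosed with compounds. Treatment lasted 24hr, with the final hour including CellTiter-Fluor for a fluorescence viability measurement.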

A short description of experiment [7]: qHTS assay to identify small molecule antagonists of the sonic hedgehog signaling (Shh) pathway - cell viability counter screen (AID 1259367). Further: nearly all actives have a fitted effect of over 55% in size. In outline: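 CellTiter-Fluor signal in conditioned medium-stimulated 3T3 Gli1-Luc cells, 23 hr compound exposure, 37C.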
Experiment [8] in a line: qHTS assay to identify small molecule agonists of the sonic hedgehog signaling (Shh) pathway (AID 1259368; calls by dose curve;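 further: NIH/3T3-derived 3T3Gli1-Luc cells carrying a stable Gli1-driven firefly luciferase reporter; series mostly up to about 92 µM; nearly all actives have a fitted effect of over 15% in size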). In outline: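 Cells of a mouse NIH/3T3 clone stably expressing luciferase under the Gli1 transcriptional response element are exposed to test chemicals for 24 hr at 37 C. Pathway activation is detected as a rise in luminescence.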
A short description of experiment [9]: qHTS assay to identify small molecule antagonists of the sonic hedgehog signaling (Shh) pathway (AID 1259369; calls by dose curve; further: nearly all actives have a fitted effect of over 45% in size; further: potency means the concentration at half of the fitted maximal effect). In outline: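 Cells are plated and held 4hr at 37 C, compounds (DMSO) are pinned in, conditioned medium is added to stimulate the pathway, and after 24hr luciferase reagent is added for 30min before luminescence is read.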
The target of experiment [10] is Estrogen receptor beta (Homo sapiens) (UniProt Q92731). The experiment in a line: qHTS assay to identify small molecule agonists of the estrogen receptor beta (ER-beta) signaling pathway (AID 1259377; active means well fitted activation curve with a large enough effect in the signal ratio in the repeat runs, not every such curve was filed as active; the % refers to the signal ratio). In outline: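 In HEK293T cells bearing a UAS-beta-lactamase reporter under ER-beta control, DMSO-delivered compounds were incubated for 16 hr at 37C. Activity was detected as fluorescence 2 hours after LiveBLAzer B/G FRET substrate addition.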
Chain of Estrogen receptor beta (Homo sapiens) (Q92731 whole entry, looked up): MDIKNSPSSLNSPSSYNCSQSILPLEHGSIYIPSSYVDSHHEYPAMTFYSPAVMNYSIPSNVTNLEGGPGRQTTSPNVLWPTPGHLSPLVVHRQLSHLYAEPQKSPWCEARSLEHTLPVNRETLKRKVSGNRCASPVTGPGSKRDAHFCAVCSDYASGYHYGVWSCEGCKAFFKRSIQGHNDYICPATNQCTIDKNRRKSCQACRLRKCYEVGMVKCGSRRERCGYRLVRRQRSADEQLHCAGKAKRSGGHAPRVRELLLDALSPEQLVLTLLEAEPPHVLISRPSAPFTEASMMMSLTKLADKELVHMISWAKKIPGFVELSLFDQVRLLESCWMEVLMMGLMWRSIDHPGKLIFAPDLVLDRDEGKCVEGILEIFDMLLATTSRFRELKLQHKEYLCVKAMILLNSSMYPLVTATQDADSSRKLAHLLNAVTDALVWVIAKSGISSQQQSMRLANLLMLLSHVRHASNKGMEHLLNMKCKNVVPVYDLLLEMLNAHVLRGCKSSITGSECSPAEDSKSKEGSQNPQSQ

Experiment [11] shares this target. Kind of experiment: qHTS assay to identify small molecule antagonists of the estrogen receptor beta (ER-beta) signaling pathway (AID 1259378; active means well fitted inhibition curve with a large enough effect in the signal ratio in the repeat runs, not every such curve was filed as active; the % refers to the signal ratio). In outline:
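Antagonist mode: compounds added to beta-lactamase reporter HEK293T ER-beta-UAS cells stimulated with E2 (1nM final), 16 hr at 37C. LiveBLAzer B/G FRET substrate, 2 hours room temperature, fluorescence read-out.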

Experiment [12] in a line: qHTS assay to identify small molecule agonists of the androgen receptor (AR) signaling pathway in the presence of an antagonist - cell viability counter screen (AID 1259379).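 Further: MDA-kb2 human breast cancer cells carrying an MMTV luciferase reporter; series mostly up to about 92 µM; nearly all actives have a fitted effect of over 25% in size.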 In outline: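 Cytotoxicity is assessed by CellTiter-Fluor in MDA-kb2 cells carrying an MMTV-driven luciferase reporter. Cells receive 3.0uM nilutamide plus compounds at 15 concentrations and incubate 16 hr at 37C without CO2 before fluorescence reading.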

Experiment [13] can be described thus: qHTS assay to identify small molecule agonists of the estrogen receptor beta (ER-beta) signaling pathway - cell viability counter screen (AID 1259380). Further: nearly all actives have a fitted effect of over 30% in size. Further: potency means the concentration at half of the fitted maximal effect. In outline: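 Cytotoxicity is measured in parallel with the reporter screen: after 16 hr compound exposure at 37C and a 2 hr LiveBLAzer step, CellTiter-Glo is added to the same ER-beta-UAS-bla HEK293T wells and luminescence read after 30 min.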

The nature of experiment [14]: qHTS assay to identify small molecule antagonists of the estrogen receptor beta (ER-beta) signaling pathway - cell viability counter screen (AID 1259382).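 Further: HEK293T cells carrying ER-beta-UAS-bla reporter stimulated with estradiol; series mostly up to about 92 µM; nearly all actives have a fitted effect of over 55% in size.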 Summed up:
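Cytotoxicity counter screen multiplexed with the beta-lactamase antagonist assay: GripTite HEK293T ER-beta-bla cells were treated 16 hr with test chemicals in the presence of 1nM 17-beta-estradiol, and viability was measured by CellTiter-Glo.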

Experiment [15] deals with Estrogen receptor (Homo sapiens) (UniProt P03372). Kind of experiment: qHTS assay to identify small molecule agonists of the estrogen receptor alpha (ER-alpha) signaling pathway in the presence of an antagonist (AID 1259383; calls by dose curve; further: top concentration of the series differs between compounds; nearly all actives have a fitted effect of over 15% in size). Summed up: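 Agonist-mode confirmation in the presence of the ER antagonist ICI-182,780 at 10.0nM final. Breast-derived VM7Luc4E2 reporter cells were exposed to compounds for 22hr, and ERE-driven luciferase was quantified by luminescence.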

Experiment [16] can be described thus: qHTS assay to identify small molecule agonists or antagonists of the thyroid stimulating hormone receptor (TSHR) signaling pathway - wild type cell line counter screen (AID 1259384; calls by dose curve). In outline: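 Counter screen in untransfected Hek293: compounds (15-point titration, triplicate) plus phosphodiesterase inhibitor Ro20-1724 added after 18 h plating; 30 min RT. Intracellular cAMP via competitive d2/cryptate immunoassay, 1 h incubation.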

Experiment [17] deals with Thyrotropin receptor (Homo sapiens) (UniProt P16473). The experiment in a line: qHTS assay to identify small molecule antagonists of the thyroid stimulating hormone receptor (TSHR) signaling pathway (AID 1259385; calls by dose curve; further: nearly all actives have a fitted effect of over 20% in size). In outline:
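Antagonist mode: compound-treated TSHR-expressing HEK293 cells were stimulated with 1.5 ng/mL TSH (final) in presence of Ro20-1724 for 30 min at RT. HTRF cAMP detection after 1 h; each compound tested at 15 concentrations, triplicate.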

Experiment [18] is described as follows: qHTS assay to identify small molecule phospholipidosis (PLD) inducers (AID 1259344; active means well fitted curve in the direction sought with a large enough effect; an effect the other way counts as inactive or inconclusive). In outline: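 Accumulated phospholipid, stained red by LipidTOX during 24 h compound treatment of HepG2 cells at 37 C, is quantified from images as pit number and intensity, normalised per cell using Hoechst-stained nuclei.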
Experiment [19] can be described thus: qHTS assay to identify small molecule HDAC inhibitors (AID 1259364).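 Further: wild-type HCT-116 cells with endogenous class I/II HDAC activity; top concentration of the series differs between compounds; nearly all actives have a fitted effect of over 45% in size.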 Summed up: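 Cells (HCT-116, wild type) are seeded at 1,500 per well, incubated overnight, treated with compound in DMSO for 2 hr, then developed with HDAC-Glo I/II reagent for 30 min at room temperature.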
The target in experiment [20] is Androgen receptor (Homo sapiens) (UniProt P10275). Kind of experiment: qHTS assay to identify small molecule agonists of the androgen receptor (AR) signaling pathway in the presence of an antagonist (AID 1259381; calls by dose curve; further: nearly all actives have a fitted effect of over 15% in size). In outline:
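Agonist-mode confirmation screen: human MDA-kb2 cells stably expressing luciferase under an MMTV promoter bearing AR and GR response elements, co-treated with 3.0uM nilutamide (final). Luminescence measured after 16hr compound incubation.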

Structures are written as SMILES. Unmarked numbers belong to inactive results. Inconclusive results are not listed. The source made the active and inactive calls. Unless noted, the call rests on the fitted dose curve; in most records, active means well fitted curve in the direction sought with a large enough effect in the repeat runs; inconclusive means weak or mixed curves; inactive means no such curve, though single readings can be large; an effect the other way counts as inactive or inconclusive.

Chain of Thyrotropin receptor (Homo sapiens) (P16473 whole entry, looked up): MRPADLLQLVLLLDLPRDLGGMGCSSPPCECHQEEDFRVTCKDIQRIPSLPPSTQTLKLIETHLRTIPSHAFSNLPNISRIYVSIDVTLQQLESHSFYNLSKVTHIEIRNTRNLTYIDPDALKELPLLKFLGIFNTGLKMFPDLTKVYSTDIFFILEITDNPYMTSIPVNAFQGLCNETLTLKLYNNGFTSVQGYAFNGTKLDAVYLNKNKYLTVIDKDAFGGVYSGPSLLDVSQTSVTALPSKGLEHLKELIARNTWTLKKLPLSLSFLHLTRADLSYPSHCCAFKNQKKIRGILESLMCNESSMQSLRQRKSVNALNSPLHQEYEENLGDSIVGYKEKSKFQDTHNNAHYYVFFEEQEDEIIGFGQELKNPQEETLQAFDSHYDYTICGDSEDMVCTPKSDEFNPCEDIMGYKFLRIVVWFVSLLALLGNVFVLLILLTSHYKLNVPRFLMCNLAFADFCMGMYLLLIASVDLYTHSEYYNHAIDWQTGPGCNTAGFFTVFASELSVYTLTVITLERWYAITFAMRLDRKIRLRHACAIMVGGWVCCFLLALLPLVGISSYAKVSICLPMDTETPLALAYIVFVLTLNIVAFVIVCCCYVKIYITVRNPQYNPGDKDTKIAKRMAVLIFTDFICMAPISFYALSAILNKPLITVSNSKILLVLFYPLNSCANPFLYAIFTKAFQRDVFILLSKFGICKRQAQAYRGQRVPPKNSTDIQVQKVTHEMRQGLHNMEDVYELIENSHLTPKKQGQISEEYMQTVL
Chain of Androgen receptor (Homo sapiens) (P10275 whole entry, looked up): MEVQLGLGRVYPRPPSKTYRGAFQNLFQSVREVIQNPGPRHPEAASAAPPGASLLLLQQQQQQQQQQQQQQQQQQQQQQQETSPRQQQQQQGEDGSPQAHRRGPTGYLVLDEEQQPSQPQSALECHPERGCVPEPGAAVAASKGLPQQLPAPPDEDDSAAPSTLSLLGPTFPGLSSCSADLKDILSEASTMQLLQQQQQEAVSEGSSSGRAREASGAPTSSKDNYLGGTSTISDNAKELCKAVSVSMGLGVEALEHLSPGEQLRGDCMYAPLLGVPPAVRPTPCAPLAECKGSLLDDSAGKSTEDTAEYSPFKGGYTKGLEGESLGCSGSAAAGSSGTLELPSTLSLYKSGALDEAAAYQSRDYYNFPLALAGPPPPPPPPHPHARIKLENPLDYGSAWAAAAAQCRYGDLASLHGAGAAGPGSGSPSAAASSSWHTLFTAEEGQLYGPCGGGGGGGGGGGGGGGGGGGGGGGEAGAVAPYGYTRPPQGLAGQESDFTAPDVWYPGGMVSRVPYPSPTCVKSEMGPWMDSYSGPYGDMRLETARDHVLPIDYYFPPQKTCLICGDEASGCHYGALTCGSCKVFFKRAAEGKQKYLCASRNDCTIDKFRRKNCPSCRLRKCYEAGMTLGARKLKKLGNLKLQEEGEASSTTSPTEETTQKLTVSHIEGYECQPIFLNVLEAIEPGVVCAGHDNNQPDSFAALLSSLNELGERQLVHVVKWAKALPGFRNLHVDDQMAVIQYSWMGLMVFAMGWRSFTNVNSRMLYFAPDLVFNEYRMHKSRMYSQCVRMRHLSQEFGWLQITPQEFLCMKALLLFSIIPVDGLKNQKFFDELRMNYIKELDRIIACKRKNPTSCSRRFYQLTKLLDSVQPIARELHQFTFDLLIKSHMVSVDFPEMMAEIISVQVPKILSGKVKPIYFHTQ

For the molecule `CC(=O)N(CC(=O)N(C)C)c1ccccc1`, the Potency result in experiment [1], in experiment [2], in [3], in experiment [4], in experiment [6] and in experiment [7] was “inactive” throughout. Further, the Potency result in [9], in experiment [10], in experiment [11], in experiment [12], in [13] and in experiment [14] was “inactive” in each case. The Potency result in experiment [15], in experiment [16] and in experiment [17] was “inactive” throughout. In addition, the outcome in [5] and in experiment [8] was inactive.
As for `NC1CCN(c2nc3c(cc2F)c(=O)c(C(=O)O)cn3-c2ccc(F)cc2F)C1` (stereo not given), the Potency result in experiment [1], in [2], in experiment [4], in [18], in experiment [19] and in experiment [6] was “inactive” throughout. In addition, the Potency entry in [7], in experiment [9], in [12], in experiment [13], in experiment [14] and in [15] was “inactive” in each case. Also, the Potency entry in experiment [16] and in experiment [17] was “inactive” in each case. The molecule was classed as inactive in [5] and in experiment [8].
With `O=C(Cl)c1ccc([N+](=O)[O-])cc1`, the Potency entry in experiment [1], in experiment [2], in [3], in experiment [4], in experiment [19] and in experiment [6] was “inactive” throughout. Further, the Potency result in [7], in experiment [10], in [11], in experiment [12], in experiment [13] and in experiment [20] was “inactive” in each case. The Potency result in [14], in experiment [16] and in [17] was “inactive” in each case. The call in experiment [5] was inactive.
In the case of `CCCCCCc1ccc(N)cc1`, the Potency result in experiment [1], in experiment [2], in experiment [3], in experiment [4], in experiment [19] and in experiment [6] was “inactive” each time. Also, the Potency result in experiment [7], in [9], in [12], in experiment [20], in [14] and in [16] was “inactive” throughout. In addition, the Potency entry in experiment [17] was “inactive”. Also, the molecule was classed as inactive in experiment [5] and in experiment [8]. Also, the Potency in [13] is 27.3 µM (active).
In the case of `CCC(C)N(C)C(=O)c1cc2ccccc2c(-c2ccccc2Cl)n1` (stereo not given), the Potency result in experiment [1], in [2], in experiment [4], in [19], in [9] and in experiment [12] was “inactive” in each case. The Potency result in experiment [20], in experiment [14], in experiment [15], in experiment [16] and in experiment [17] was “inactive” throughout. Also, the Potency in [3] was 28 µM (active). Besides, in [8], the outcome was inactive.
`O=C1Nc2cc(Cl)ccc2Oc2ccccc21`: the Potency entry in [1], in experiment [2], in experiment [19], in experiment [6], in experiment [7] and in experiment [9] was “inactive” each time. Besides, the Potency entry in [10], in [12], in experiment [13], in experiment [20], in experiment [14] and in experiment [15] was “inactive” each time. Further, the Potency entry in [16] and in [17] was “inactive” each time. Moreover, the Potency in experiment [3] was 4.22 µM (active). Besides, the molecule was classed as inactive in experiment [5] and in experiment [8].
`O=C(O)c1cccc(N(Cc2cccnc2)c2ccc(OC(F)F)c(OC(F)F)c2)c1`: the Potency result in experiment [1], in [2], in experiment [19], in [6], in [7] and in experiment [12] was “inactive” in each case. The Potency entry in experiment [20], in experiment [16] and in [17] was “inactive” throughout. Also, the Potency in [3] was 24.3 µM (active); in experiment [9] it was 969 nM (active); in experiment [13] it was 48.6 µM (active). In addition, the result in experiment [5] and in experiment [8] was inactive.
In the case of `N=C(N=C(N)N)N1CCOCC1`, the Potency result in experiment [1], in experiment [2], in experiment [4], in experiment [18], in [19] and in experiment [6] was “inactive” throughout. The Potency entry in [7], in experiment [9], in experiment [10], in [11], in [12] and in experiment [15] was “inactive” throughout. Besides, the Potency entry in experiment [16] and in [17] was “inactive” throughout. The call in experiment [5] and in [8] was inactive.

(Values after PubChem BioAssay (Tox21).)
